Compound activity (PubChem)
JMJD2A Tudor: blocks the human JMJD2A Tudor domain; O75164; AlphaScreen JMJD2A-Tudor / H3K4me3 peptide binding; Potency, µM (top dose mostly 114 µM), inactives show at the highest dose activity change, negative = inhibition, actives largely listed as inhibitors; 4.4% of 390,000 active; further: on the % scale 0 is the no-effect control and ±100 the full control effect; nearly all actives have a fitted effect of over 50% in size
Target sequence (O75164 whole entry, looked up, the tested form may be a part): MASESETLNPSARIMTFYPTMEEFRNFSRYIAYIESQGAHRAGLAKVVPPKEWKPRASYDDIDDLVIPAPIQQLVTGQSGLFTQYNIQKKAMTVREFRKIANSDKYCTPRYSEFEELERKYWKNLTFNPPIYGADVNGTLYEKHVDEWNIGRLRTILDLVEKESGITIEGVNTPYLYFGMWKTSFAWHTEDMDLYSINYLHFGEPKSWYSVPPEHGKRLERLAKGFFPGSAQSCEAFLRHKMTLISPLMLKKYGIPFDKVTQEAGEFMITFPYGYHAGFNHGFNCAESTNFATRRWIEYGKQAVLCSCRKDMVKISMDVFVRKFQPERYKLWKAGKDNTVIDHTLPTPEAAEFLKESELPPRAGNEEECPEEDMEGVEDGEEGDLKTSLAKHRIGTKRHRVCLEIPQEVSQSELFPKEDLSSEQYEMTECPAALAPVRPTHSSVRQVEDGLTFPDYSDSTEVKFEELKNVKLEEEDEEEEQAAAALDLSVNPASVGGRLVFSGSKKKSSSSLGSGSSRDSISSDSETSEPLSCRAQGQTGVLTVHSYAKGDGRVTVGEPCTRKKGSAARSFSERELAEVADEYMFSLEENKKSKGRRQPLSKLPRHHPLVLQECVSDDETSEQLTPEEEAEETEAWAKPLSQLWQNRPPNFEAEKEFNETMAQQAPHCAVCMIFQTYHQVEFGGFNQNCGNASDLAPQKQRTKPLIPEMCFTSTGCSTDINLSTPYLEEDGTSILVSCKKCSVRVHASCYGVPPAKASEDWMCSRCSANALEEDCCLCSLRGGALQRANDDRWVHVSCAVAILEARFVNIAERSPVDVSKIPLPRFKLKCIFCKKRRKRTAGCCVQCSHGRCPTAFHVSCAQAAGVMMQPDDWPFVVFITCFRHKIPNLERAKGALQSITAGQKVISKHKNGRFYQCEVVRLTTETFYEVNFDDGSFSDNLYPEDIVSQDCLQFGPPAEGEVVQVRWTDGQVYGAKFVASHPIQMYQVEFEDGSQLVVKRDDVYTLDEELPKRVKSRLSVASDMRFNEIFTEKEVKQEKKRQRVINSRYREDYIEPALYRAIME
BAZ2B inh: blocks human BAZ2B. 4.4% of 360,000 active. AlphaScreen BAZ2B-H3K14Ac peptide displacement. Potency, µM (titrated, usually from 114 µM), without a hit: top-dose activity change, negative = inhibition, most hits filed as inhibitors; further: on the % scale 0 is the no-effect control and ±100 the full control effect; nearly all actives have a fitted effect of over 60% in size
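Compounds, titrated to a top concentration of 110 uM, were incubated 30 min at room temperature with preformed BAZ2B/acetyl-K14 H3 peptide complex (50 nM each). Proximity signal was measured by AlphaScreen after 20 min with beads.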
G9a block: blocks human histone lysine methyltransferase G9a; Q96KQ7; G9a H3K9 monomethylation, AlphaScreen, 2 h; Potency, µM (doses to about 102 µM), without a hit: top-dose activity, negative = inhibition, actives largely listed as inhibitors; 8.8% of 350,000 active; further: on the % scale 0 is the no-effect control and ±100 the full control effect; nearly all actives have a fitted effect of over 75% in size
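Quantitative HTS format: methyltransferase activity on a biotin-tagged H3K9 peptide is measured by AlphaScreen, using a rabbit anti-monomethyl-H3K9 antibody with streptavidin donor and anti-IgG acceptor beads. Final levels are 20 nM enzyme, 500 nM peptide, 20 uM SAM; 2 h RT.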
L3MBTL1 block: inhibitors of human L3MBTL1 | AlphaScreen L3MBTL1–H3K9me1 peptide binding | Potency, µM (series often up to 57.1 µM), for the others: top-dose activity, negative = inhibition, actives largely listed as inhibitors | 0.66% of 230,000 active | AID 485360; further: on the % scale 0 is the no-effect control and ±100 the full control effect; nearly all actives have a fitted effect of over 60% in size
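AlphaScreen assay: L3MBTL1 (50 nM final) was preincubated 30 min at room temperature with biotinylated H3(1-15)K9me1 peptide (75 nM final), then 30 min with library compounds; streptavidin donor and nickel chelate acceptor beads (10 ug/mL final) added, 30 min dark.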
HP1b chromo inh: inhibitors of HP1-beta chromodomain binding to methylated histone tails; AlphaScreen HP1-beta / biotin-H3K9me3 peptide binding; Potency, µM (doses to about 114 µM), without a hit: at the highest dose activity change, negative = inhibition, most hits filed as inhibitors; 0.56% of 390,000 active; AID 540317; further: nearly all actives have a fitted effect of over 70% in size
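AlphaScreen: HP1-beta (50 nM) preformed 30 min with biotin-H3(1-18)K9me3 peptide (50 nM) in PBS pH 7.4, 0.01% Tween-20. Compound added for 30 min at RT, then streptavidin donor/nickel chelate acceptor beads (10 ug/mL) for 30 min.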
The depositor's hits bear a star; ? = inconclusive; . = no result given; [ ] = dose if it differs, or a comment. This is a sample that favours compounds with a hit; in the whole collection about 11% have one here. The call rests on the fitted dose curve; in most records, active means well fitted inhibition curve with a large enough effect; inconclusive means small, poorly fitted or top-dose-only effect; inactive means no such curve, though single readings can be large or run the other way. Potency means the concentration at half of the fitted maximal effect.

SMILES	JMJD2A Tudor	BAZ2B inh	G9a block	L3MBTL1 block	HP1b chromo inh
C#CCOCCOCCOCCNc1nc(N2CCN(C(=O)[C@H](CC(N)=O)n3cc(C(N)[C@H](C)CC)nn3)CC2)nc(N2CCN(C(=O)[C@H](CC(N)=O)n3cc(C(N)[C@@H](C)CC)nn3)CC2)n1 (stereo partly specified)	22.4µM*	.	.	-8.3%	33.1%
C=CCN1C(=O)C2(NNc3ccccc3O2)c2ccccc21 (stereo unspecified)	?	?	15.8µM*	.	-7.4%
Oc1cccc(/C=N/Nc2cc(N3CCOCC3)nc(N3CCOCC3)n2)c1	?	?	-11.7%[59 µM]	-5.9%	-13.5%
CCOc1ccc(C(=O)CC(NCc2cccs2)C(=O)O)cc1 (stereo unspecified)	89.1µM*	-26.1%	25.1µM*	-4.4%	5.8%
COc1ccc(C(CNC(=O)c2cccc(N(C)C)c2)N2CCCC2)cc1 (stereo unspecified)	44.7µM*	50.1µM*	?	-23.9%	-26.8%
CCCCN=Cc1c(C)[nH]n(-c2ccccc2)c1=S	?	?	4.47µM*	-19.4%	?
CC1=C(C(=O)OCC2CCCCC2)C(c2ccc(Cl)cc2)CC(=O)N1 (stereo unspecified)	-15.8%	-12.3%	-3.3%[59 µM]	.	10.2%
CC(C)c1ccc(NC(=O)c2ccc(NC3=NC4CS(=O)(=O)CC4S3)cc2)cc1 (stereo unspecified)	-16.2%	-10.5%	.	8.8%	31.1%
Cc1ccccc1CN1C(=O)c2ccccc2S(=O)c2ccc(C(=O)NC3CCC(C)CC3)cc21 (stereo unspecified)	-18.6%	0.0%	-5.8%[59 µM]	.	17.0%
CCn1c(CSc2nccn2C)nc2cc(C(=O)O)ccc21	31.6µM*	50.1µM*	-38.5%[12.7 µM]	-5.5%	20.2%
Cc1ccc(N(CC(=O)NCc2ccco2)C(=O)CCC(=O)Nc2ccccn2)c(C)c1	-13.7%	-13.9%	22.4µM*	.	11.1%
Cc1c(C(=O)NCc2cccc(F)c2)oc2c1-c1[nH]ncc1CC2	-25.2%	-21.9%	-47.1%[59 µM]	.	9.4%
O=C(Cn1nc(C(F)(F)F)c2c1CCCC2)Nc1ccc(F)c(Cl)c1	-4.5%	-1.8%	-6.9%[59 µM]	.	30.3%
O=C(c1ccc2c(c1)N(Cc1ccc(Cl)cc1)C(=O)c1ccccc1S2=O)N1CCC(Cc2ccccc2)CC1 (stereo unspecified)	-23.2%	?	-10.7%[59 µM]	.	7.6%
O=C(CNc1ccc(F)cc1)N/N=C/c1c(O)ccc2ccccc12	-16.0%	-11.3%	-4.0%	.	24.7%
O=C(NCCc1cscn1)C1CCC(=O)N(Cc2ccc(Cl)cc2)C1 (stereo unspecified)	-16.0%	-19.1%	70.8µM*	.	14.4%
Cn1nnnc1SCCCNCc1cc(Br)ccc1OCc1ccccc1F	-25.5%	-9.6%	-28.9%[59 µM]	.	5.4%
Cc1ccc(-c2nnc(-c3cccc(Br)c3)o2)cc1	50.1µM*	8.0%	10.6%[59 µM]	12.5%[11.4 µM]	-7.4%
Cc1ccc(Cn2ccc(NC(=O)c3cc(-c4ccc(Cl)c(Cl)c4)on3)n2)cc1	-2.0%	3.6%	3.5%[59 µM]	.	17.3%
Cc1ccc2c(c1)NC(=O)C(CC(=O)NCCCN1CCCCC1C)O2 (stereo unspecified)	-23.9%	-5.3%	?	.	36.3%
Cc1cccc(-c2cc3nc(C)cc(NCCCn4ccnc4)n3n2)c1	-22.9%[11.4 µM]	17.8µM*	?	.	-12.6%
Cc1cccc(N2CCN(C3(c4ccccc4)C(=O)c4ccccc4C3=O)CC2C)c1 (stereo unspecified)	?	8.91µM*	8.91µM*	.	?
CCCOc1ccc(-c2nc(C#N)c(N3CCN(CC)CC3)o2)cc1	?	39.8µM*	?	-18.0%	50.1µM*
COc1ccc(Cl)cc1S(=O)(=O)NC(C)C(=O)NCc1ccc2c(c1)OCO2 (stereo unspecified)	50.1µM*	2.7%	13.3%	.	7.8%
CCOC(=O)c1c2n(c3ccc(O)cc13)CCC2	-17.8%[11.4 µM]	5.2%	-6.2%[59 µM]	-13.1%	64.1%
SMILES	JMJD2A Tudor	BAZ2B inh	G9a block	L3MBTL1 block	HP1b chromo inh
CCN(CC)S(=O)(=O)c1cccc(-c2n[nH]c(=S)n2/N=C/c2ccc(Br)cc2)c1	?	1.0%	?	1.2%	1.1%
O=C(CNC(=O)C1CCCC1)OC(C(=O)Nc1cc(C(F)(F)F)ccc1Cl)c1ccccc1 (stereo unspecified)	-11.0%	.	.	.	.
N#C/C(=N\Nc1ccccc1)C(N)=S	22.4µM*	?	1.58µM*	-11.5%	-20.9%
Cc1nnc2n(Cc3ccccc3)c(=O)c3c4c(sc3n12)CCCC4	.	2.3%	-3.2%[59 µM]	.	.
O=C1N=c2ccccc2=C1c1sc(=S)n(NC(=O)c2ccccc2)c1O	-17.2%	?	39.8µM*	.	11.6%
Cc1ccc(NC(=O)Cn2c(=O)n(CC3CCC(C(=O)NC(C)C)CC3)c(=O)c3sccc32)cc1 (stereo unspecified)	-8.7%	-10.5%	3.7%[59 µM]	.	40.8%
N#Cc1c(SCC(N)=O)nc2c(c1-c1ccncc1)CCCC2	?	-3.9%	39.8µM*	0.7%	38.0%
CC(C)(C)N(Cc1ccccc1)C(=O)c1ccc(Cl)cc1[N+](=O)[O-]	?	?	?	-24.1%	-24.3%
O=C(CN1CCN(c2ccccc2O)CC1)NC(c1ccccc1)c1ccccc1	?	-37.9%	12.3%[59 µM]	-3.6%	2.1%
CCOc1ccc(NC2c3ccccc3C(=O)N2Cc2ccco2)cc1 (stereo unspecified)	44.7µM*	50.1µM*	44.7µM*	-40.9%	?
CN(C)CCOc1ccccc1-c1ccccc1	0.891µM*	25.1µM*	-40.7%[2.33 µM]	.	?
CC(C)(C)N/N=C/c1c(O)n(-c2ccc(Cl)cn2)c(=O)c2ccccc12	-16.6%	-10.3%	3.16µM*	?	-2.9%
CC(=O)/C(=N/Nc1cccc(C)c1)N1CCOCC1	89.1µM*	?	0.631µM*	.	5.9%
